{
  "source": "PubChem BioAssay AID493166",
  "about": "(National Center for Advancing Translational Sciences (NCATS), 2011)",
  "note": "Calls of active or inactive are those of the source. A call without a number means that no potency is given here. Calls follow the shape of the dose curve; as a rule, active = well fitted curve in the direction sought with a large enough effect; inactive = no such curve, though single readings can be large or run the other way.",
  "data": [
    {"assay": "Retest of LOPAC molecules that induce DNA re-replication in MCF 10A normal breast cells.", "conditions": "MCF 10A DNA re-replication, Hoechst nuclear intensity, 48 h; series mostly up to 45.1 µM", "from_the_text": "NIH Molecular Libraries Probe Production Network [MLPCN] NIH Chemical Genomics Center [NCGC] MLPCN Grant: Fast Track K99 CA136555 Assay Provider: Melvin DePamphilis, NICHD, NIH Assay Overview Eukaryotic cells normally restrict genome duplication to once per cell division. When this process is aberrant, DNA re-replication occurs when cells reinitiate DNA replication before the first round of replication is complete. DNA re-replication induces the DNA damage response, arrests cell proliferation, and triggers apoptosis. The cell cycle components cyclin A, Cdt-1, Cdc6 and geminin are critical regulators of this process and their misregulation results in DNA re-replication in normal and cancer cells. To identify compounds that induce re-replication in normal cells, an image-based assay was used to measure DNA content of nuclei, as detected by the fluorescent DNA binding dye, Hoechst. Cell nuclei were imaged by a fluorescence scanning plate imager and compounds that induce DNA re-replication were identified by the increase of nuclei with elevated fluorescence intensity.\nAssay Protocol Summary For screening, 250 cells in 5 uL/well were dispensed into black clear 1536-well plates (Aurora) using a solenoid-based dispenser. Following transfer of 23 nL compound or DMSO vehicle by a pin tool, the plates were incubated 48 hr at 37 C and 5% CO2. After addition of 1 uL/well Hoescht stain, the plates were incubated 40 min at 37 C, 5% CO2 and total intensity of fluorescent objects (nuclei) were enumerated by an Acumen Explorer Ex3 (TTP LabTech) fluorescence scanning plate imager (405 nm excitation, 500-530 nm emission). Keywords: NIH Roadmap, MLPCN, MLI, MLSMR, qHTS, NCGC, DNA replication, cancer", "values": [
      {"smiles": "CC(C)NP(=O)(NC(C)C)OP(=O)(NC(C)C)NC(C)C", "Potency": "inactive"},
      {"smiles": "COc1cc2c(c(OC)c1OC)-c1ccc(OC)c(=O)cc1[C@@H](NC(C)=O)CC2", "Potency": "inactive"},
      {"smiles": "C=C(C)[C@H]1Cc2c(ccc3c2O[C@@H]2COc4cc(OC)c(OC)cc4[C@@H]2C3=O)O1", "Potency": "755 nM (active)"}
    ]}
  ]
}
